The text below walks through data of PubChem BioAssay.

Activity calls are given as the source filed them.

The nature of test [1]: small molecules captured by biotinylated probe aFSTL3 – biochemical, small-molecule microarray, fluorescence 635/667, stem cell growth factor project, primary screen (AID 1064).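 Note: measures binding of the biotinylated anti-FSTL3 antibody to printed compounds.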 To be noted: higher = more signal.
Test [2] is described as follows: binders from COS7 lysate, DM2A8 probe, primary screen, torsin A project, cell lysate, small-molecule microarray, fluorescence 635/667 (AID 1065). To be noted: higher = more signal, COS7 lysate expressing mutant human TOR1A.
Test [3] can be described thus: small molecules captured by biotinylated probe aFGF2 – biochemical, small-molecule microarray, fluorescence 635/667, stem cell growth factor project, primary screen (AID 1067).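 Note: measures binding of biotinylated aFGF2 protein to printed compounds on slides; z-score merges feature fluorescence and signal-to-noise across triplicate slides.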 To be noted: higher = more signal.
A short description of test [4]: small molecules captured by biotinylated probe aFGF10 – biochemical, small-molecule microarray, fluorescence 635/667, stem cell growth factor project, primary screen (AID 1071).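 Note: score merges 667 nm spot intensity and signal to noise from triplicate slides.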 The conditions noted are these: higher = more signal.
The target in test [5] is Neurogenic locus notch homolog protein 2 (Homo sapiens) (UniProt Q04721). The test is described as follows: small molecules binding Notch2 protein – biochemical, small-molecule microarray, 635 nm fluorescence, stem cell growth factors, primary screen (AID 1073). The conditions noted are these: higher = more signal.
Test [6] has as its target Pro-neuregulin-1, membrane-bound isoform (Homo sapiens) (UniProt Q02297). The test is described as follows: small molecules binding neuregulin-1 protein – biochemical, small-molecule microarray, fluorescence 635/667, psychiatric disease protein project, primary screen (AID 1075).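 Note: score combines 667 nm spot fluorescence with signal to noise.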 To be noted: NRG1 binding, 635 nm fluorescence, higher = more signal.
Test [7] relates to Neuregulin-1 EGF-like domain. The test is described as follows: small molecules binding NRG1 EGF domain – biochemical, small-molecule microarray, 635 nm fluorescence, primary screen (AID 1081).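 Note: binding of the protein to compounds printed on small-molecule microarray slides.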 To be noted: higher = more signal.
The nature of test [8]: FRG1 expression reporter modulators in myotubes – cell-based, C2C12 myotubes, firefly/Renilla luciferase, luminescence, FRG1 inhibition for FSHD, primary screen (AID 1084). To be noted: FRG1 promoter luciferase, higher = more signal, called active from +8 up or from −8 down.
Test [9] can be described thus: small molecules captured by biotinylated probe aFST – biochemical, small-molecule microarray, fluorescence 635/667, stem cell growth factor project, primary screen (AID 1086).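 Note: score merges 667 nm fluorescence with signal-to-noise of each printed compound spot.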 The conditions noted are these: higher = more signal.
A short description of test [10]: binders of probe aHhip on microarray, primary screen, stem cell growth factor project, biochemical, small-molecule microarray, fluorescence 635/667 (AID 1087).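 Note: score merges spot fluorescence at 667nm with spot signal to noise ratio.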 To be noted: higher = more signal.
Test [11] has as its system PRMT1 (protein arginine N-methyltransferase 1). The test is described as follows: small molecules binding arginine methyltransferase PRMT1 – biochemical, small-molecule microarray, 635 nm fluorescence, primary screen (AID 1088).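 Note: binding of Prmt1 protein to compounds spotted on small-molecule microarray slides.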 To be noted: higher = more signal.
The nature of test [12]: growth effects on S. cerevisiae YJM789 – YJM789 clinical isolate, OD600, 24 h, basal, primary screen (AID 1089).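 Note: growth of clinical yeast isolate S. cerevisiae YJM 789 seeded 1000 cells per well; test concentration not given here.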 To be noted: higher = more signal, called active from +8 up or from −8 down.
A short description of test [13]: S. pombe growth modifiers, basal conditions – strain 972, OD600, 24 h, no modulator, primary screen (AID 1090).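 Note: basal condition with compound alone and no growth modifier present; test concentration not given here.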 To be noted: S. pombe 972 growth, higher = more signal, called active from +8 up or from −8 down.
Test [14] in a line: budding yeast growth modifiers under rapamycin – strain BY4716, OD600, 96 h, primary screen (AID 1091). Note: test concentration not given here. The conditions noted are these: S. cerevisiae BY4716 + rapamycin, higher = more signal, called active from +8 up or from −8 down.
Test [15] deals with Torsin-1A-interacting protein 2 (Homo sapiens) (UniProt Q8NFQ8). The experiment in a line: small molecules binding lysate-expressed LULL1 – cell lysate, human LULL1 lysate, 635/667 nm fluorescence, primary screen (AID 1092).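 Note: score merges per-feature 667 nm fluorescence with signal-to-noise.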 The conditions noted are these: small-molecule microarray, hLULL1 lysate binding, 635 nm fluorescence; higher = more signal.
The nature of test [16]: optical density change of DRC41 E. coli – strain DRC41, OD650, 24 h, E. coli filamentation project, primary screen (AID 1093).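 Note: MC1000 strain lacking acrAB efflux and sulA so SOS filamentation is blocked; test concentration not given here.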 The conditions noted are these: E. coli DRC41 growth, higher = more signal, called active from +8 up or from −8 down.
Test [17] in a line: probe aLefty2 binding to arrayed compounds – biochemical, biotinylated probe, 635/667 nm fluorescence, primary screen (AID 1094).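 Note: score merges spot fluorescence near 667 nm with spot signal-to-noise ratio.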 To be noted: small-molecule microarray, higher = more signal.
Test [18] has as its system Noggin (protein binding on small-molecule microarray). The experiment in a line: small molecules binding Noggin protein – biochemical, 635/667 nm fluorescence, primary screen (AID 1095).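 Note: score merges 667 nm feature fluorescence with signal to noise over triplicate slides.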 The conditions noted are these: 635 nm fluorescence, higher = more signal.
In test [19] the target is Neurogenic locus notch homolog protein 3 (Homo sapiens) (UniProt Q9UM47). The test is described as follows: small molecules binding NOTCH3 protein – biochemical, 635/667 nm fluorescence, primary screen (AID 1096). To be noted: small-molecule microarray, 635 nm fluorescence, higher = more signal.
Test [20] can be described thus: probe aEGFR binding to arrayed compounds – biochemical, biotinylated probe, 635/667 nm fluorescence, primary screen (AID 1097).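 Note: probe is a biotinylated anti-EGFR antibody binding compounds printed on slides; score combines fluorescence near 667 nm and signal to noise of each spot.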 To be noted: small-molecule microarray, higher = more signal.

Sequence of Torsin-1A-interacting protein 2 (Homo sapiens) (Q8NFQ8 whole entry, looked up): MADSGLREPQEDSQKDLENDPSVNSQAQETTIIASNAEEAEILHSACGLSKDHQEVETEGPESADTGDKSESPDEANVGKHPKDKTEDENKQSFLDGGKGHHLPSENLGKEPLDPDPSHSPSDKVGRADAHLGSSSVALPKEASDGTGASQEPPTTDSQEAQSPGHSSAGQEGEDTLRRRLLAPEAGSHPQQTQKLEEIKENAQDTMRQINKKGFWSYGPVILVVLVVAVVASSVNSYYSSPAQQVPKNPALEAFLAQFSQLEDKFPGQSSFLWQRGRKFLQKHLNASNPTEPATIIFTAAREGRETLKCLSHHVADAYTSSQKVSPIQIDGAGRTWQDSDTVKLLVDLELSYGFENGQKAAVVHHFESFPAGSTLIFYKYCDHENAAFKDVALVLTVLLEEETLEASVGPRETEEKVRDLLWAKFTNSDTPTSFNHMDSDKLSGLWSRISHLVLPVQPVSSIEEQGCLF
Sequence of Neurogenic locus notch homolog protein 2 (Homo sapiens) (Q04721 whole entry, looked up, canonical isoform): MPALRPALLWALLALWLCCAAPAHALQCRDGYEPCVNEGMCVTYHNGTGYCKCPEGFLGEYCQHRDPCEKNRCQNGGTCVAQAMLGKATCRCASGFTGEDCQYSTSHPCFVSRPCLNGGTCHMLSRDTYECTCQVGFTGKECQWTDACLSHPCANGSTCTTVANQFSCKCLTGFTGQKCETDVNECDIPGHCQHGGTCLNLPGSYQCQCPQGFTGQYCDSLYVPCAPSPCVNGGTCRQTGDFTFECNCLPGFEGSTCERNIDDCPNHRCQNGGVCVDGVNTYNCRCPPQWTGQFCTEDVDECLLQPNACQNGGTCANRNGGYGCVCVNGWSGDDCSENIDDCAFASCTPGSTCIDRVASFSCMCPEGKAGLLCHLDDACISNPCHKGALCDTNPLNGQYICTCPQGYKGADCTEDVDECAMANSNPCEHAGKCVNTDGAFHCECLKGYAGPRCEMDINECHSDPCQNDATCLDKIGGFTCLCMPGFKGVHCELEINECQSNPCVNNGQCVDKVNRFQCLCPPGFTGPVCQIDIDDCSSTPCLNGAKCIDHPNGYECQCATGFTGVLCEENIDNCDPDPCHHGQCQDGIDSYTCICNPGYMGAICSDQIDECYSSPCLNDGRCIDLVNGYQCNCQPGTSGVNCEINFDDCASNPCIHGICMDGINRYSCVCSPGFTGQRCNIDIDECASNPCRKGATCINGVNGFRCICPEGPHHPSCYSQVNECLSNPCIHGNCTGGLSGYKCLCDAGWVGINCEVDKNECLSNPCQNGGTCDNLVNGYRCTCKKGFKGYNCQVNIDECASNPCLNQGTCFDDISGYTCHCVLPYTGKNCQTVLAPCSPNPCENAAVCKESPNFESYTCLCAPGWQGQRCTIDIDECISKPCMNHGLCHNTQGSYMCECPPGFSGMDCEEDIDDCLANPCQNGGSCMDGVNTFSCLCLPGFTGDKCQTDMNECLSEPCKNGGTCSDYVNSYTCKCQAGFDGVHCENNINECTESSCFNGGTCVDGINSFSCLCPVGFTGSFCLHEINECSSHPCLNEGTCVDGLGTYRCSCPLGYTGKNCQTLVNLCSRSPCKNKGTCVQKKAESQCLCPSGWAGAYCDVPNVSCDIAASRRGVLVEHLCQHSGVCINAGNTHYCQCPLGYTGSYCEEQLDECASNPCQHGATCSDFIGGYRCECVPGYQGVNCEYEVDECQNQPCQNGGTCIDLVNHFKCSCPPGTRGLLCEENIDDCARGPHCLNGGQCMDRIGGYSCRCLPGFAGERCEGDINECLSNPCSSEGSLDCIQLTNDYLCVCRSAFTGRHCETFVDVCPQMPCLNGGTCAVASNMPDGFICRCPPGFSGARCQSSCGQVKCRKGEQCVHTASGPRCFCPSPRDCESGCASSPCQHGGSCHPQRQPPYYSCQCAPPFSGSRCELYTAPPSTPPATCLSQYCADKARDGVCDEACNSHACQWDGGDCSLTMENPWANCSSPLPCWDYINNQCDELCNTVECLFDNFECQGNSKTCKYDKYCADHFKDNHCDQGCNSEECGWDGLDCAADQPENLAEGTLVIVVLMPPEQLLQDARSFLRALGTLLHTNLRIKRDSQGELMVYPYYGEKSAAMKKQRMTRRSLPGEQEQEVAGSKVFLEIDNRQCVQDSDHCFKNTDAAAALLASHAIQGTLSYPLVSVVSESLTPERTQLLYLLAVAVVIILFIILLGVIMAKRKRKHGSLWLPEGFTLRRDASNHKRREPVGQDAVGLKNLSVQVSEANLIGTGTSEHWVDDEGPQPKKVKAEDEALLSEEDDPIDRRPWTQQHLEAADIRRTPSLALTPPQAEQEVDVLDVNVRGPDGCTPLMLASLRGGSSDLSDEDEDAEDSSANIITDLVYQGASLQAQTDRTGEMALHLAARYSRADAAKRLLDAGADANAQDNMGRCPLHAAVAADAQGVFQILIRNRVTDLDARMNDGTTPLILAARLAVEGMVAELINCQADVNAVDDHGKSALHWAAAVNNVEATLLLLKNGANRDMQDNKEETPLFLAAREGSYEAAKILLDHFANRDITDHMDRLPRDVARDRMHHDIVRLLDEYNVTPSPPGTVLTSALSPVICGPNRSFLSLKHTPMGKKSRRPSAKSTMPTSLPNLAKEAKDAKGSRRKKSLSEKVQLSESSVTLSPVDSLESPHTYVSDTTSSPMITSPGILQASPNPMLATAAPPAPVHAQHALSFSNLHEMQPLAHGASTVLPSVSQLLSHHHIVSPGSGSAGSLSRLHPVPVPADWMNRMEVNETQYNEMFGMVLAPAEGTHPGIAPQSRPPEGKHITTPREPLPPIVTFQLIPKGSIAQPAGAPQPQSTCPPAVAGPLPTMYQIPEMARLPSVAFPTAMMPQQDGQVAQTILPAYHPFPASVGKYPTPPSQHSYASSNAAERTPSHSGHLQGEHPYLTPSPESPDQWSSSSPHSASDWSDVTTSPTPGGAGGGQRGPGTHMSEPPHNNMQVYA
Sequence of Pro-neuregulin-1, membrane-bound isoform (Homo sapiens) (Q02297 whole entry, looked up, the tested form may be a part, canonical isoform): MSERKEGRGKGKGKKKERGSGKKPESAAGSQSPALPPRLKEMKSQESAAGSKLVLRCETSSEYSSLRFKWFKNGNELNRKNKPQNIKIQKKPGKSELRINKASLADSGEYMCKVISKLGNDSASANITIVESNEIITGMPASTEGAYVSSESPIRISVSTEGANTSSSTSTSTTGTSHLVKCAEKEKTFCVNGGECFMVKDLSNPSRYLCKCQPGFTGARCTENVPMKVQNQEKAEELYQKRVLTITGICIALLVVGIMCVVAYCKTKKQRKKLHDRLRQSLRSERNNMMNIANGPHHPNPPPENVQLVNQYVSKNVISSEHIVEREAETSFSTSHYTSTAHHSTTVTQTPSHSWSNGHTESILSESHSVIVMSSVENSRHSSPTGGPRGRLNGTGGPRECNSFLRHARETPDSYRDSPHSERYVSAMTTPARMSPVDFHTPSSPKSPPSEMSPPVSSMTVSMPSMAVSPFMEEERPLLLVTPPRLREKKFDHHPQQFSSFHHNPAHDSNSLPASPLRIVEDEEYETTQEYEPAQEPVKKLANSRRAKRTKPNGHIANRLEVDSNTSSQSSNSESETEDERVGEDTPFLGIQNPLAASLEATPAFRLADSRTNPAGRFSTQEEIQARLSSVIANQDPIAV

For `O=C1OCC=C[C@H]2OC34C=CCN(c5ccc(Cl)cc5)C(=O)[C@H]3N(CCCCCCO)C(=O)[C@@H]4[C@@H]12` (stereo not given in full), the composite z-score in test [1] is 1.06; in test [2], -0.793; in [3], -0.163; in test [4], -0.688; in [5] it was -0.737; in test [6], 2.26. For the same molecule, the composite z-score is 1.53 in test [7]; -0.455 in test [9]; -0.271 in test [10]; -1.01 in test [11]; 1.92 in [15]; -0.0936 in [17]. Further, the composite z-score in test [18] was -1.51; in [19] it was -0.464; in [20] it was -0.273. Further, the z-score in test [8] is 1.16 (inactive); in test [12], -0.88 (inactive); in test [13], -1.63 (inactive); in test [14], -0.787 (inactive); in test [16] it was 0.437 (inactive).
As to `COC(=O)c1ccc(C23CC2(C(NP(=O)(c2ccccc2)c2ccccc2)c2ccccc2)C3)cc1` (stereo not given), the composite z-score in [1] was 0.741; in test [2], 0.275; in test [3], -0.0009; in [4], 0.0592; in test [5], 1.73; in test [6], 2.26. For the same molecule, the composite z-score in test [7] turned out to be 1.17; in test [9], 1.73; in test [10], 0.0596; in test [11], 0.214; in test [15], 3.18; in test [17] it was 0.888. The results for the composite z-score in test [18], in [19] and in [20] were 0.13, 1.07 and 0.0632, respectively. The z-score in [8] is -4.52 (inactive); in test [12] it was -2.72 (inactive); in test [13], -1.76 (inactive); in test [14], -0.789 (inactive); in [16] it was 0.259 (inactive).
As for `N[C@@H](Cc1ccccc1)Cn1cc(-c2ccccc2)nn1`, the composite z-score in test [1] was 0.407; in test [2], 0.556; in test [3], -0.0613; in [4] it was -0.161; in test [5] it was 0.0615; in test [6], 0.429. Also, the composite z-score was 0.198 in test [7]; 0.746 in [9]; -0.186 in test [10]; 0.043 in test [11]; 0.196 in test [15]; 0.323 in test [17]. The composite z-score was -0.0062 in [18], -0.0488 in test [19] and -0.0549 in test [20]. Besides, the z-score in test [8] was 0.874 (inactive); in [12], -0.814 (inactive); in [13], -2.18 (inactive); in test [14] it was 0.371 (inactive); in test [16] it was -3 (inactive).
Turning to `CCCCCCc1nc(CCCc2cc3c(c(CCCCCC)n2)[Si](C(C)C)(C(C)C)OC3)cc2c1[Si](C(C)C)(C(C)C)OC2`, the composite z-score in test [1] is -0.0039; in [2], 0.0271; in test [3] it was -0.149; in test [4] it was -0.408; in test [5], -0.955; in test [6], -0.247. Moreover, the composite z-score in test [7] is -0.774; in [9], -0.344; in test [10] it was 0.0274; in test [11], -0.41; in test [15] it was -0.134; in test [17], -0.208. The composite z-score in test [18] was 0.257; in test [19], -0.58; in test [20] it was -0.287. The z-score was 0.521 (inactive) in [8]; -0.506 (inactive) in test [12]; -2.38 (inactive) in test [13]; 0.256 (inactive) in test [14]; -0.3 (inactive) in test [16].
`CCOC(=O)C[C@H]1[C@H](OC(=O)Cc2ccc3c(c2)OCO3)[C@@H](NC(=O)C2CCCCC2)c2cc(OCCCO)ccc2N1C(=O)Cc1ccc(OC)cc1`: the composite z-score in test [1] was -0.397; in [2], 0.0664; in test [3], -0.048; in [4], 0.145; in [5] it was 1.17; in test [6] it was -0.054. For the same molecule, the composite z-score in test [7] was 0.86; in [9] it was 0.364; in test [10] it was 0.0515; in test [11], 1.19; in test [15], 1.89; in test [17] it was -0.0313. Further, the results for the composite z-score in test [18], in [19] and in test [20] were 0.509, 0.892 and -0.0234, respectively. Moreover, the z-score in test [8] was -2.5 (inactive); in test [12] it was -1.74 (inactive); in test [13], -0.38 (inactive); in [14] it was -0.558 (inactive); in test [16], 1.21 (inactive).
As for `COCCOC(=O)N1C(=O)[C@@]2(c3cc(C#CC4=CCCCC4)ccc31)[C@H](C(=O)NC[C@H](O)c1ccccc1)[C@H]1C(=O)O[C@H](c3ccccc3)[C@H](c3ccccc3)N1[C@@H]2c1ccc(O)cc1`, the composite z-score in test [1] is -0.377; in [2], 0.189; in test [3], -0.105; in test [4], 0.797; in test [5], 1.23; in test [6], 0.996. Moreover, the composite z-score in test [7] was 1.19; in test [9], 0.353; in [10] it was -0.0296; in test [11], 1.54; in test [15], 2.08; in test [17], 0.0723. The composite z-score amounted to 0.829 in test [18], 1.06 in test [19] and 0.0937 in [20]. In addition, the z-score in test [8] was 0.591 (inactive); in test [12] it was 1 (inactive); in [13], 0.0198 (inactive); in [14] it was 1.83 (inactive); in [16], 2.13 (inactive).
